# Assay results reported in ChEMBL document CHEMBL3988442, “University of Dundee, Small-Polar-MMV Screening Library” (2021).
# How the values were obtained:
# [1] = target: T1, Aspartate--tRNA(Asp/Asn) ligase (Mycobacterium tuberculosis (strain ATCC 25618 / H37Rv)) (UniProt P9WFW3); experiment: Assay for Asp RNA synthetase-1 from Mycobacterium tuberculosis; assay type: functional; set-up: scale not given: direction of the effect not stated beside the values; conditions: 30 µM; also: in the data most compounds retested in dose-response had high values
# T1 sequence (whole entry): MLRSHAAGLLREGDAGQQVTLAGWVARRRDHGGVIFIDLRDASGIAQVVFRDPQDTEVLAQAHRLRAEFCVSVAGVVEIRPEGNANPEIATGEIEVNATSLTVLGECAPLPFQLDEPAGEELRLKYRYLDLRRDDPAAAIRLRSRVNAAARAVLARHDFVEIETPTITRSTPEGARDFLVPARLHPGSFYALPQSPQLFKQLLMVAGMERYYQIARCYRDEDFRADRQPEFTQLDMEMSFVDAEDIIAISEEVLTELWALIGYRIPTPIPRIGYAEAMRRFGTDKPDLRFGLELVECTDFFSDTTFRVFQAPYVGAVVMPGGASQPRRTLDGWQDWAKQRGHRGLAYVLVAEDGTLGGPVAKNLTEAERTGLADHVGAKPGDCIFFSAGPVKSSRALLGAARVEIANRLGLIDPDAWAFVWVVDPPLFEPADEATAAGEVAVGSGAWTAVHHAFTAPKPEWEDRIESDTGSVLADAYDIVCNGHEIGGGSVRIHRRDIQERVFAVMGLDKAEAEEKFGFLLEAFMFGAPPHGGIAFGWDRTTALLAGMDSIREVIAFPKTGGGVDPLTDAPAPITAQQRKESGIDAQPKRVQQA
# [2] = target: Shiga toxin 2 (Escherichia coli O157:H7) (UniProt P09385+P09386); experiment: E. coli 0.157:H7 Shiga Toxin SOP - stx2 screening assay; assay type: functional; set-up: scale not given: direction of the effect not stated beside the values; conditions: 30 µM
Compound,Percent Effect [1] [%],Percent Effect [2] [%]
CCn1nnc2c1C(COC)CN(C(=O)Cc1cccs1)C2 (centres undefined),-8.15,-30.3
CCc1cnc(CNc2ccc(C(=O)N3CCCC(C)C3)cc2C)o1 (centres undefined),-5.74,21.6
CCS(=O)(=O)N1CCC2(CCC2NC(=O)c2ccn(C)c2)CC1 (centres undefined),1.6,9
CN(CCO)C[C@@H]1CN(C(=O)c2c(F)cccc2Cl)C[C@@H]1CO,2.26,-49
Cn1cc(N2CC3(COCCN(Cc4ccsc4)C3)OCC2=O)cn1 (centres undefined),13.7,-3.88
CCN(C)c1ncnc2c1CCN(C(=O)c1ccno1)CC2,7.02,-5.46
COc1ccc(F)cc1C(=O)N(C)Cc1cc(C)on1,-3.3,-29.3
CO[C@H]1CCN(Cc2cccc(C)n2)[C@@H]2CN(Cc3cccnc3)C[C@H]12,-0.57,-14.4
Cc1cc(C)n(C2CN(CC(O)c3ccc(F)cc3)C2)n1 (centres undefined),2.19,6.15
Cc1ncsc1-c1nnc(C2CCN(CC3CCCCC3)CC2)o1,-2.81,-22.2
CCc1nc(C2CCCN2CC(=O)Nc2c(C)nn(C)c2C)no1 (centres undefined),3.31,-7.62
CCc1nc(C(=O)N2CCN(C)CC2C)nn1-c1ccccc1Cl (centres undefined),11.5,26.3
CN1CCCC(Cc2ccnc3ccncc23)CC1 (centres undefined),-3.5,-21.3
COC(=O)Cn1c(=O)nc2n1C(=O)N(c1ccccc1)C2,1.18,-22.6
c1cncc(OCc2nnn3c2CN(Cc2ccsc2)CCC3)c1,-0.204,-23
Cc1ccccc1N1CCN(C(=O)c2ccc[nH]2)C(C)C1 (centres undefined),-2.33,24.5
CC(NC(=O)NCCCn1ccnc1)c1ccc2c(c1)OCCCO2 (centres undefined),1.46,20.4
